From PubChem BioAssay (NCI)
About 83,000 compounds went through this panel and 20% of them were active in at least one assay; those are over-represented in the sample as a whole.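 Compound tested at a single concentration for 48 hours in 96-well plates; a percent growth value below 10 was scored as active.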

What was measured:
Assay in all cases: NCI-60 one-dose screen, 48 h (100 = growth as untreated, 0 = no growth, -100 = all killed)
[1] = test system: NCI-H23 lung; settings: 10 µM unless noted
[2] = test system: NCI-H226 lung; settings: 10 µM unless noted
[3] = test system: NCI-H322M lung; settings: 10 µM unless noted
[4] = test system: HOP-62 NSCLC; settings: 10 µM unless noted
[5] = test system: NCI-H460 lung; settings: 10 µM unless noted
[6] = test system: 786-0 renal; settings: 10 µM unless noted
[7] = test system: MDA-MB-231 breast; settings: 10 µM unless noted
[8] = test system: SF-268 CNS; settings: 10 µM unless noted
[9] = test system: SF-539 CNS; settings: 10 µM unless noted
[10] = test system: M14 melanoma; settings: 10 µM unless noted
[11] = test system: HCT-15 colon; settings: 10 µM
[12] = test system: U251 CNS; settings: 10 µM unless noted
[13] = test system: UACC-62 melanoma; settings: 10 µM unless noted
[14] = test system: SK-MEL-28 melanoma; settings: 10 µM unless noted
[15] = test system: UO-31 renal; settings: 10 µM unless noted
[16] = test system: OVCAR-5 ovarian; settings: 10 µM unless noted
[17] = test system: MDA-MB-435 melanoma; settings: 10 µM unless noted
[18] = test system: SW-620 colon; settings: 10 µM unless noted
[19] = test system: MCF7 breast; settings: 10 µM unless noted
[20] = test system: KM12 colon; settings: 10 µM unless noted

Measured: growth

CCC(/C=C(C)/C=C/C(=O)c1c(O)c(-c2ccc(O)cc2)c[nH]c1=O)CO (stereo not given)
inactive: [1] 98.4% | [2] 106% | [3] 96% | [4] 98% | [5] 93.4% | [6] 87.6% | [7] 111% | [8] 45.1% | [9] 77.4% | [10] 104% | [11] 91.6% | [12] 67.6% | [13] 99.8% | [14] 105% | [15] 67.9% | [16] 134% | [17] 80.9% | [18] 100% | [19] 88.7% | [20] 47%

CCCCCCCCCCOc1ccc(C(=O)Oc2ccc(CSP3(=O)OCC4OC(n5ccc(=O)[nH]c5=O)C(F)C4OP(=O)(O)OCC4OC(n5cnc6c(N)ncnc65)C(F)C4O3)cc2)cc1 (stereo not given)
inactive: [1] 103% | [2] 75.5% | [3] 84.8% | [4] 111% | [5] 108% | [6] 98.6% | [7] 111% | [8] 104% | [9] 23.1% | [10] 90.7% | [11] 105% | [12] 104% | [13] 111% | [14] 113% | [15] 98.5% | [16] 116% | [17] 105% | [18] 115% | [19] 95.5% | [20] 103%

CC(C)CCC1(CCO)C(=O)NC(=S)NC1=O
inactive: [1] 110% | [2] 105% | [3] 105% | [4] 105% | [5] 109% | [6] 110% | [7] 104% | [8] 95.1% | [9] 125% | [10] 103% | [11] 91.7% | [12] 97.2% | [13] 97.3% | [14] 116% | [15] 84.1% | [16] 99.5% | [17] 104% | [18] 105% | [19] 109% | [20] 104%
